This is an account of results in PubChem BioAssay (NCATS).

The structures appear in SMILES notation. Structures can show the parent of a compound that is named as a salt. Records with an inconclusive call do not appear. The source made the active and inactive calls. Unless noted, calls follow the shape of the dose curve; as a rule, active = well fitted curve in the direction sought with a large enough effect; inconclusive = small, poorly fitted or top-dose-only effect, or another doubt; inactive = no such curve, though single readings can be large; an effect the other way counts as inactive or inconclusive. Numbered stars: 1 amine (or outer) side, 2 acyl side, 3 side chain; on linkers, the order of the positions; unused ones are H or OH. Bridge positions count the residues as written; N and C are the ends. Square brackets hold non-standard residues; d marks the D form. Peptide text beside a SMILES is read from it. * marks the point of attachment. ξ: configuration not given here. ΔAla(E,3-NHCONH2) = NC(=O)N/C=C(/N)C(=O)O; X1 = NC1=NCCC(C(N[*:1])C(=O)[*:2])N1; ξβ3hOrn = NCCCC(N)CC(=O)*; Dap = NC[CH](N)C(=O)O; Tfa = O=C(C(F)(F)F)*

The target in assay [1] is Cytochrome P450 3A4 (Homo sapiens) (UniProt P08684). In words: qHTS Assay for Inhibitors and Substrates of Cytochrome P450 3A4 (AID 884). Also: nearly all actives have a fitted effect of over 50% in size. Also: potency is read from the fitted curve at half-maximal effect. As to activity change, negative = inhibition: % is scaled to controls: 0 for no effect and ±100 for the full control effect. Put shortly:
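20 nM human CYP3A4 with 25 uM Luciferin-PPXE (at KM) in 200 mM KPO4, preincubated 10 min with compound; NADPH regeneration started a 60 min RT reaction. Luciferin detected by luminescence, normalized to 57 uM ketoconazole as full inhibition.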
(qHTS replaces the single test concentration by a dilution series.)

Assay [2] in a line: Confirmation and Secondary Assay for Modulators of Hemoglobin Beta Chain Splicing at IVS2 654 locus (AID 910).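 Also: HeLa cells stably carrying EGFP split by mutant beta-globin IVS2-654 intron; % of control where 0% means no effect.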 Put shortly: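 HeLa cells stably expressing EGFP interrupted by β-globin IVS2-654 intron, seeded overnight in Opti-MEM/2% FCS, then treated 2 days at 37 °C. Restored splicing read as total peak GFP intensity per well by laser scanning cytometry (488 nm excitation, 500–520 nm emission); 500 nM antisense PNA as control.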

The nature of assay [3]: Confirmation and Secondary Assay for Modulators of Hemoglobin Beta Chain Splicing at IVS2 705 locus (AID 930).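 Also: HeLa cells stably expressing the EGFP-705 splicing reporter; % of control where 0% means no effect.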 Put shortly:
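Restored EGFP fluorescence after 2-day compound exposure reports splicing correction in IVS2-705 EGFP reporter HeLa cells; positive control was 500 nM splice-blocking PNA oligo. Signal measured as well total peak GFP intensity (488 nm excitation).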

The nature of assay [4]: qHTS Assay for Lipid Storage Modulators (AID 1519; calls by dose curve; as to activity change, negative = inhibition: % is scaled to controls: 0 for no effect and ±100 for the full control effect). The conditions noted are these: Drosophila S3 cells, BODIPY lipid droplet/cell ratio, laser cytometry, cells loaded with oleic acid; for activity change, negative = inhibition: at 57.5 µM (top of the series). Put shortly:
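Cells seeded at 5,000 per well were treated with compounds over a concentration series and loaded with oleic acid (400 uM, as added). Lipid droplet fluorescence (488 nm excitation, 500-530 nm channel) was read by laser-scanning cytometry and normalized to 20 uM Triacsin C.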

Assay [5] deals with Ubiquitin carboxyl-terminal hydrolase 1 (Homo sapiens) (UniProt O94782). Put plainly: Inhibitors of USP1/UAF1: Pilot qHTS (AID 504865).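 Also: rhodamine fluorescence freed from ubiquitin-rhodamine substrate followed over time; top concentration of the series differs between compounds; % is scaled to controls: 0 for no effect and ±100 for the full control effect; nearly all actives have a fitted effect of over 35% in size.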 The gist of the method: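 Deubiquitinase activity followed as kinetic rhodamine fluorescence release from 150 nM Ub-Rho. 1 nM USP1/UAF1 with compound, after 15 min room-temperature preincubation, in HEPES pH 7.8 buffer containing TCEP, EDTA, BSA and Tween-20.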

Assay [6] has as its target Cytochrome P450 3A4 (Homo sapiens) (UniProt P08684). Put plainly: qHTS Assay for Activators of Cytochrome P450 3A4 (AID 885). Also: nearly all actives have a fitted effect of over 65% in size. The gist of the method: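 Quantitative HTS format: compounds preincubated with 20nM human CYP3A4 and Luciferin-PPXE substrate at KM, reaction started by NADPH regeneration, stopped after 60 min, luciferase luminescence read 20 min later.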
[7] abbreviates: measured here: cell count channel max response.
Where [8] appears, read: measured here: lipid channel max response.

Chain of Cytochrome P450 3A4 (Homo sapiens) (P08684 whole entry, looked up): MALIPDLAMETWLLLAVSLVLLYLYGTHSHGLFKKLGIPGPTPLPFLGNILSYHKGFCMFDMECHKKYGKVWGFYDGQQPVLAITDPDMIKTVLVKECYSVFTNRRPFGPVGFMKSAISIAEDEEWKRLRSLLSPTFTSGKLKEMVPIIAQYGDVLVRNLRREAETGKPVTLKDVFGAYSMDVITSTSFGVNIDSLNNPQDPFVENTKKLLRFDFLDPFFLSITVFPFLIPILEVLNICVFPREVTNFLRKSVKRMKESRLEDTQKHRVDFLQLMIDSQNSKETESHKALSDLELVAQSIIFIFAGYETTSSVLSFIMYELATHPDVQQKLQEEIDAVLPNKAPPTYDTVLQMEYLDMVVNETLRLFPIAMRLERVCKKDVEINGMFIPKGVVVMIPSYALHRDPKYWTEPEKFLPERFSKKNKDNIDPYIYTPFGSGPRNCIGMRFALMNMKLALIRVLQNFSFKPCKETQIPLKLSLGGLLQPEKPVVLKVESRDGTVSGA
Chain of Ubiquitin carboxyl-terminal hydrolase 1 (Homo sapiens) (O94782 whole entry, looked up): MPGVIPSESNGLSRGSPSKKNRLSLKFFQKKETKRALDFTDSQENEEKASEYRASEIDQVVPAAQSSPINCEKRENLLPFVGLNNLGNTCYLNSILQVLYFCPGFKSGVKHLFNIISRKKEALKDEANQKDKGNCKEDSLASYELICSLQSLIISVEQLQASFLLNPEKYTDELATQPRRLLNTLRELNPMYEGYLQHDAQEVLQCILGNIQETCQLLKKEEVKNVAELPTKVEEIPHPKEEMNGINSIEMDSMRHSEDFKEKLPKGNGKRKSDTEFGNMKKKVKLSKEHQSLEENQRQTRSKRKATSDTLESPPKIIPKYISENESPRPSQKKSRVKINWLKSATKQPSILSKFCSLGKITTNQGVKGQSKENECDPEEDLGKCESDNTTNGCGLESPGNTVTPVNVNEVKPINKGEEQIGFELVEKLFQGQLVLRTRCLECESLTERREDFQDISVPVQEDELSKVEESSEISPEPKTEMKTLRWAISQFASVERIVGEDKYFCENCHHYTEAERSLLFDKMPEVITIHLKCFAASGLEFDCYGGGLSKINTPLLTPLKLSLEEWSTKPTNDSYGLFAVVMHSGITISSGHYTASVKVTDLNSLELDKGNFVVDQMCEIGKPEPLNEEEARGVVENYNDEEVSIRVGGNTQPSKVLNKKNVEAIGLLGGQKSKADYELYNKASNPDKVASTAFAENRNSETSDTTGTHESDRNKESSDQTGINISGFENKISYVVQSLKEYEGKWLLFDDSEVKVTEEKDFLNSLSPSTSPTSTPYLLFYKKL

Consider `[N-]=[N+]=NCC1OC(n2cnc3c(=O)[nH]c(N)nc32)C(O)C1O` (configuration not stated), for which the Potency result in assay [1], in assay [2], in assay [3] and in assay [5] was “inactive” in each case. Besides, the activity change, negative = inhibition in assay [4] was 4.07% (inactive). In addition, the max response came out at 12.7% in assay [4] (setting [7]) and 19.1% in assay [4] (setting [8]).
For `Cc1c(O)cc(O)c2c(=O)c(-c3ccc(O)cc3)coc12`, the Potency result in assay [1], in assay [2], in assay [3] and in assay [5] was “inactive” each time. Also, the activity change, negative = inhibition in assay [4] was 8.55% (inactive). The max response in assay [4] (setting [7]) was found to be 16.6%; in assay [4] (setting [8]) it was 28%.
For `NCCCC(N)CC(=O)NCC1NC(=O)C(CO)NC(=O)C(N)CNC(=O)C(C2CCN=C(N)N2)NC(=O)/C(=C\NC(N)=O)NC1=O` (stereo not drawn) (H-[Dap]S[Dap](ξβ3hOrn)[ΔAla(E,3-NHCONH2)][X1]; lactam 1-C; configuration not given here), the Potency entry in assay [1], in assay [2], in assay [3] and in assay [5] was “inactive” each time. Also, the activity change, negative = inhibition in assay [4] is 2.39% (inactive). Also, the max response worked out at 15.4% in assay [4] (setting [7]) and 21.2% in assay [4] (setting [8]).
Take `CCC(/C=C/C(C)C1CCC2C3CC=C4CC(O)CC[C@@]4(C)C3CC[C@@]12C)C(C)C` (some centres not stated): the Potency result in assay [1], in assay [3] and in assay [5] was “inactive” throughout. The activity change, negative = inhibition in assay [4] was -0.637% (inactive). Further, the max response in assay [4] (setting [7]) was determined as 13.1%; in assay [4] (setting [8]), 13.6%.
As for `CC(C)CC(N)C(=O)NC(C)C(=O)O` (configuration not stated), the Potency entry in assay [1], in assay [2], in assay [3] and in assay [5] was “inactive” throughout. Moreover, the activity change, negative = inhibition in assay [4] is 3.3% (inactive). Moreover, the max response in assay [4] (setting [7]) worked out at 18.5%; in assay [4] (setting [8]) it was 21.6%.
In the case of `NCC1O[C@@H](OC2C(N)C[C@H](N)[C@@H](O[C@H]3OC(CO)C(O)C(N)C3O)C2O)C(N)C(O)C1O` (some centres not stated), the Potency entry in assay [1], in assay [2], in assay [3] and in assay [5] was “inactive” throughout. The activity change, negative = inhibition in assay [4] is 2.92% (inactive). Also, the max response in assay [4] (setting [7]) was 11.9%; in assay [4] (setting [8]) it was 7.99%.
In the case of `CCOC(=O)c1c(C)cc(O)c(C)c1O`, the Potency entry in assay [1], in assay [2], in assay [3] and in assay [5] was “inactive” each time. For the same compound, the activity change, negative = inhibition in assay [4] was 6.04% (inactive). Further, the max response in assay [4] (setting [7]) was 15.9%; in assay [4] (setting [8]), 23.2%.
Take `COC1C(O)C(O)C(O)C(O)C1O` (configuration not stated): the Potency entry in assay [1], in assay [2], in assay [3] and in assay [5] was “inactive” each time. Moreover, the activity change, negative = inhibition in assay [4] is 5.15% (inactive). The results for the max response in assay [4] (setting [7]) and in assay [4] (setting [8]) were 13.2% and 22.7%, respectively.
Consider `CC(=O)OCC(=O)[C@]1(O)C(C)CC2C3CCC4=CC(=O)C=C[C@@]4(C)[C@]3(F)C(O)C[C@@]21C` (some centres not stated), for which the Potency result in assay [6], in assay [2], in assay [3] and in assay [5] was “inactive” each time. For the same compound, the activity change, negative = inhibition in assay [4] is -6.8% (inactive). For the same compound, the max response was 9.77% in assay [4] (setting [7]) and 2.72% in assay [4] (setting [8]).
With `Nc1ncnc2c1[nH]c(=O)n2C1OC(CO)C(O)C1O` (configuration not stated), the Potency entry in assay [1], in assay [3] and in assay [5] was “inactive” throughout. For the same compound, the activity change, negative = inhibition in assay [4] is -0.198% (inactive). The max response worked out at 11.6% in assay [4] (setting [7]) and 24.7% in assay [4] (setting [8]).
Turning to `CC1C(O)CC2C(C(=O)O)=CO[C@@H](O[C@H]3OC(CO)C(O)C(O)C3O)C21` (some centres not stated), the Potency result in assay [1], in assay [3] and in assay [5] was “inactive” throughout. Besides, the activity change, negative = inhibition in assay [4] is 4.54% (inactive). In addition, the max response in assay [4] (setting [7]) is 10.9%; in assay [4] (setting [8]), 15.2%.
`CC1(C)CCCC2(C)C3C(O)CC2(C)C(O)C31` (configuration not stated): the Potency entry in assay [6], in assay [2], in assay [3] and in assay [5] was “inactive” each time. Besides, the activity change, negative = inhibition in assay [4] was 1.58% (inactive). Also, the max response in assay [4] (setting [7]) is -2.66%; in assay [4] (setting [8]), -0.711%.
Consider `COc1cc(OC)c(C(C)=O)c(O)c1C`, for which the Potency entry in assay [6], in assay [2], in assay [3] and in assay [5] was “inactive” in each case. Further, the activity change, negative = inhibition in assay [4] was 17% (inactive). In addition, the results for the max response in assay [4] (setting [7]) and in assay [4] (setting [8]) were 5.25% and 27.6%, respectively.
Turning to `Cc1cc(=O)oc2c(O)c(O)ccc12`, the Potency result in assay [6], in assay [2], in assay [3] and in assay [5] was “inactive” in each case. Further, the activity change, negative = inhibition in assay [4] is -5.44% (inactive). Further, the max response in assay [4] (setting [7]) was -3.48%; in assay [4] (setting [8]), -9.34%.
Take `C/C1=C/CC(C)(C)/C=C/C/C(C)=C/CC1`: the Potency result in assay [1], in assay [2], in assay [3] and in assay [5] was “inactive” throughout. Further, the activity change, negative = inhibition in assay [4] was 0.556% (inactive). Moreover, the max response in assay [4] (setting [7]) was determined as 16.1%; in assay [4] (setting [8]), 16.9%.
Consider `C=C[C@](C)(O)CCC1C(=C)CCC2[C@@](C)(CO)CCC[C@@]12C` (some centres not stated), for which the Potency in assay [1] is 2510 nM (active). The Potency entry in assay [3] and in assay [5] was “inactive” each time. Further, the activity change, negative = inhibition in assay [4] was 2.53% (inactive). Further, the max response is -1.43% in assay [4] (setting [7]) and 3.55% in assay [4] (setting [8]).
Consider `CC(=O)OC1CC[C@]2(C)C(=CCC3C4CCC(C(C)CCCC(C)C)[C@]4(C)CCC32)C1` (some centres not stated), for which the Potency entry in assay [1], in assay [3] and in assay [5] was “inactive” in each case. Also, in assay [4], the activity change, negative = inhibition is 5.26% (inactive). In addition, the max response in assay [4] (setting [7]) turned out to be 9.32%; in assay [4] (setting [8]), 13.2%.
As for `CC(=O)OCC(OC(C)=O)C(OC(C)=O)C(OC(C)=O)C(OC(C)=O)C(COC(C)=O)OC(C)=O` (configuration not stated), the Potency entry in assay [1], in assay [3] and in assay [5] was “inactive” throughout. Besides, in assay [4], the activity change, negative = inhibition was 10.5% (inactive). The max response in assay [4] (setting [7]) was 5.07%; in assay [4] (setting [8]), 17.8%.
Regarding `C#C[C@]1(O)CCC2C3CCC4=Cc5oncc5C[C@@]4(C)C3CC[C@@]21C` (some centres not stated), the Potency entry in assay [6], in assay [2], in assay [3] and in assay [5] was “inactive” in each case. In assay [4], the activity change, negative = inhibition is 9.19% (inactive). Further, the max response in assay [4] (setting [7]) was determined as 9.5%; in assay [4] (setting [8]), 21.9%.
Regarding `CC(C)C(NC(=O)C(Cc1ccc(O)cc1)NC(=O)C(NC(=O)C(F)(F)F)C(C)C)C(=O)O` (stereo not drawn) (Tfa-Val-Tyr-Val-OH; configuration not given here), the Potency result in assay [1], in assay [3] and in assay [5] was “inactive” in each case. Further, the activity change, negative = inhibition in assay [4] is 4.31% (inactive). Moreover, the max response in assay [4] (setting [7]) amounted to 0.432%; in assay [4] (setting [8]) it was 4.35%.
Regarding `Nc1nc2[nH]c(=O)[nH]c2c(=O)[nH]1`, the Potency result in assay [1], in assay [2], in assay [3] and in assay [5] was “inactive” in each case. Moreover, the activity change, negative = inhibition in assay [4] was -0.21% (inactive). Also, the max response worked out at 10.7% in assay [4] (setting [7]) and 11.7% in assay [4] (setting [8]).
In the case of `C=C1CCC2C(CC2(C)C)C(=C)CC/C1=N/O` (configuration not stated), the Potency result in assay [6], in assay [2], in assay [3] and in assay [5] was “inactive” throughout. For the same compound, the activity change, negative = inhibition in assay [4] is 4.06% (inactive). Also, the figures for the max response in assay [4] (setting [7]) and in assay [4] (setting [8]) were 4.09% and 9.2%, respectively.
Regarding `CON`, the Potency result in assay [1], in assay [2], in assay [3] and in assay [5] was “inactive” throughout. In addition, the activity change, negative = inhibition in assay [4] was 4.31% (inactive). For the same compound, the max response in assay [4] (setting [7]) amounted to 12.5%; in assay [4] (setting [8]), 21.6%.
As to `CC(C)(O)C1CC[C@@]2(C)C3CCC4[C@@]5(C)CCCC(C)(C)C5C(O)C[C@]4(C)[C@]3(C)CC[C@@H]12` (some centres not stated), the Potency result in assay [1], in assay [3] and in assay [5] was “inactive” throughout. Further, in assay [4], the activity change, negative = inhibition is 5.94% (inactive). Also, the max response came out at 19.9% in assay [4] (setting [7]) and 27.3% in assay [4] (setting [8]).
`COc1ccc(C2OC3C(CO)OC(n4cnc5c(=O)[nH]c(N)nc54)C3O2)cc1` (configuration not stated): the Potency result in assay [1], in assay [2], in assay [3] and in assay [5] was “inactive” throughout. The activity change, negative = inhibition in assay [4] is 1.28% (inactive). Further, the max response came out at 11.1% in assay [4] (setting [7]) and 13.1% in assay [4] (setting [8]).
